Data: PubChem BioAssay AID633 (Emory University Molecular Libraries Screening Center, 2007)
About 1,100 (1.3%) of roughly 86,000 compounds were called active.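 The calls were made as follows: active = compounds whose percent inhibition of the receptor-coactivator binding signal exceeds about 50% in the single-dose screen (limit read from the data); inactive = the rest.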 Only a selection was taken, and actives are over-represented in it overall.

These compounds were tested against Estrogen receptor beta (Homo sapiens) (UniProt Q92731) (assay: inhibitors of ERβ-SRC1 coactivator interaction, primary screen, biochemical, TR-FRET, ERβ LBD, SRC-1 peptide (AID 633;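 also: 0% = receptor plus peptide wells without compound and 100% = peptide-only wells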)). Conditions: TR-FRET ER-beta LBD / SRC1-Cy5 peptide binding; at 25.6 µM; hits give high values; receptor agonist-loaded with 1 µM estradiol.
Sequence of Estrogen receptor beta (Homo sapiens) (Q92731 whole entry, looked up, the tested form may be a part): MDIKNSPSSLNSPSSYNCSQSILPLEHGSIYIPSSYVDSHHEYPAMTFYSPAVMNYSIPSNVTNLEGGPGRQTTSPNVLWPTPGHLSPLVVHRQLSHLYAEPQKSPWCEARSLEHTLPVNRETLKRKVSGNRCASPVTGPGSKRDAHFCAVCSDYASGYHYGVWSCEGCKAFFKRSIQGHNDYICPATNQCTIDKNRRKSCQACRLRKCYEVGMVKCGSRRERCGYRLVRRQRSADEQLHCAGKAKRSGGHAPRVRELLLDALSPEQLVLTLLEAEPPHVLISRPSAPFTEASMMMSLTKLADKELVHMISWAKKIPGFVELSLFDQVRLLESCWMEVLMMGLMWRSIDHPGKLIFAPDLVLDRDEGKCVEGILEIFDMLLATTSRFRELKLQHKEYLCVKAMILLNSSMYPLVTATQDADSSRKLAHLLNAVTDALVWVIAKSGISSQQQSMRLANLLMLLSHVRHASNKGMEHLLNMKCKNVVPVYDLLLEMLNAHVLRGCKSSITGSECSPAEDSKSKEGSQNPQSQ

inhibition, active:
CC(C)CCSc1ncnc2c1oc1nc3c(cc12)COC(C)(C)C3 54.5% [fluorescence artefact?], COC(=O)c1[nH]c2ccccc2c1NC(=O)CN1CCCc2ccccc21 58.4% [fluorescence artefact?], Oc1ccc(CNc2ccccc2O)cc1 52.5% [fluorescence artefact?], C=C(C)CNC(=S)/N=c1\scc(C)n1CC 77.4% [fluorescence artefact?], CS(=O)(=O)c1ccc2c(c1)SC1=NC(=O)/C(=C/c3ccco3)C(=N)N12 79% [fluorescence artefact?], COc1ccc2[nH]c(=O)c(-c3noc(-c4ccc(F)cc4)n3)cc2c1 63.8% [fluorescence artefact?], CN(C)CCCNc1c2c(c(C#N)c3nc4ccccc4n13)CCC2 70.9% [fluorescence artefact?], Cc1nc2ccc(C(=O)O)cc2[nH]1 56.8%, COC(=O)c1cnn2c(C(F)(F)F)cc(-c3ccco3)nc12 58.5%, COc1ccc(-c2cn3ccsc3n2)cc1 68%, COc1ccc(N2C(=O)C3CCCN3C2c2cc(OC)c(OC)cc2OC)cc1 (centres undefined) 98.9% [fluorescence artefact?]

inhibition, inactive:
CCCc1noc2c1/C(=N\O)CCC2 1.64%, CCOC(=O)C1=C(C)NC(SC)=NC1c1ccccc1 (centres undefined) -3.63%, O=C(NCc1cccnc1)Nc1ccccc1F -19.3%, O=C(CN1CCSCC1)N/N=C/c1ccc(F)cc1F 12.6%, Cc1ccc(-n2c(SCC(=O)NCc3ccc4c(c3)OCO4)nnc2-c2cccnc2)c(C)c1 -8.68%, O=C(Cn1nnc(-c2ccccc2)n1)NCc1ccc2c(c1)OCO2 9.19%, O/N=C1\CC2(Cc3nonc31)OCCO2 23%, CCC(=O)NC(Nc1nc2ccc(C)cc2s1)(C(=O)OC)C(F)(F)F (centres undefined) 9.59%, O=C(CCC(=O)c1cccs1)NCc1ccccc1 12.1%, CCCc1ccc(-c2csc(NC(=O)Cc3cccs3)n2)cc1 11.4%, Cc1cc(NC(=O)CSc2nc(C(C)C)nc3sc4c(c23)CCC(C)C4)no1 (centres undefined) -5.67%, Cc1noc(/C=C/c2ccco2)c1S(=O)(=O)N1CCC(C(=O)N2CCc3ccccc32)CC1 -6.43%, CCOc1ccc(C(O)Cc2nc3ccccc3n2C)cc1 (centres undefined) -4.37%, CC(=O)C1=C(C)NC(=O)NC1c1cc(Br)ccc1OCC#N (centres undefined) -0.75%, O=C1CCCc2nn(-c3ccccc3)nc21 -7.98%, CCN(CC)CCn1c2ccc(Cl)cc2c2nc(C)sc21 -0.33%, CCOC(=O)c1ccccc1NS(=O)(=O)c1ccc(OC)cc1 -1.65%, COc1cccc(-n2c(Cc3cc(=O)[nH]c(=O)[nH]3)nnc2SCC(=O)Nc2ccccc2)c1 -4.83%, CC(C)(C)C1CCc2c(sc3nc(SCC(N)=O)nc(N)c23)C1 (centres undefined) -6.07%, Cc1cc(C)c(OCC(=O)N/N=C/c2ccco2)c(C)c1 -10.7%, CCCn1c(C(Cc2ccccc2)NC(=O)COC)nc2ccccc21 (centres undefined) 46.8%, Cc1nn(C)cc1CNC(=O)Nc1ccc(Cl)cc1 -6.02%, O=C(COc1ccccc1)Nc1nonc1NC(=O)COc1ccccc1 4.67%, CC(C)n1c(-c2cccs2)nc2ccccc21 -10.4%, COc1cccc(-c2nn(C)c3sc(C(=O)N4CCN(c5ccccc5)CC4)cc23)c1 10.8%, COc1ccc(NC(=O)CCN2CCCC2)c(OC)c1 -0.42%, N#Cc1c2c(c(N3CCN(CCO)CC3)n3c1nc1ccccc13)CCCC2 -8.78%, CC(C)C(=O)NC(NC(=S)NC1CCS(=O)(=O)C1)C(Cl)(Cl)Cl (centres undefined) 14.7%, CCOC(=O)Cc1csc(NC(=O)CSc2nc(C)cc(=O)[nH]2)n1 1.35%, COc1ccccc1-c1nc(C#N)c(N2CCC(C(N)=O)CC2)o1 -16.6%, CC(C)(O)C(=O)NN(C(=O)c1ccccc1)c1cccc(Br)c1 -3.36%, C=CCn1c(=O)c2ccccc2n2c(SCC(=O)N3CCCc4ccccc43)nnc12 -1.59%, COc1cc(C2CC(=O)c3cnc(NC(C)=O)nc3C2)cc(OC)c1OC (centres undefined) -3.76%, Nc1ccc(-c2nnc(-c3ccc(-c4ccccc4)cc3)o2)cc1 19.9%, CCOc1cccc(NC(=O)Cn2nc(-c3ccc4c(c3)OCCO4)ccc2=O)c1 0.68%, O=C(COc1ccc(S(=O)(=O)NCc2ccccc2)cc1)N1CCOCC1 -22.9%, COC(=O)c1cc2nc(-c3ccccc3)cc(C(F)(F)F)n2n1 -1.27%, O=C(N/N=C/C=C/c1ccccc1)C1CC1(c1ccccc1)c1ccccc1 (centres undefined) 16.4%, COc1ccc(CCn2c(=N)c(C(=O)NCc3ccco3)cc3c(=O)n4cccc(C)c4nc32)cc1 48.1%, N#CCSc1nc2ccccc2c(=O)n1-c1ccccc1 8.58%, CCOC(=O)c1ccc(COC(=O)CCc2nc(-c3ccccc3)c(-c3ccccc3)o2)cc1 1.8%, CCNC(=O)NC(=O)C(C)OC(=O)c1cc(S(=O)(=O)N2CCCCCC2)ccc1OC (centres undefined) -4.07%, COC(=O)CSc1nc2c(c(C3CC=CCC3)c1C#N)CCC2 (centres undefined) -2.54%, COc1ccc(-c2nnc(SCC(=O)c3ccco3)n2-c2ccccc2)cc1 7.14%, O=C(Cn1c(-c2cscn2)nc2ccccc21)Nc1ccc(Cl)cc1 18.5%, O=C(NCc1ccco1)c1cnn2c(C(F)(F)F)cc(-c3ccco3)nc12 5.47%, O=c1onc(-c2cccs2)n1Cc1ccccc1 -0.76%, O=C(Nc1ccccc1)c1ccc2c(c1)OCO2 35.7%
